Data reported in PubChem BioAssay.
For some of these results: Entries with a potency or affinity are not part of this list. Activity calls are given as the source filed them. Unless noted, no rule for the calls is given here.

Experiments:
[1] = antimalarial activity against Dd2 strain (AID 2302;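 active = growth inhibition above 50% at the single 2 µM test dose, taken to imply half-maximal potency below 2 µM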;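 also: 0% = DMSO untreated growth and 100% = chloroquine plus artemisinin killed control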); settings: P. falciparum Dd2 in RBCs, LDH growth readout, 72 h; at 2 µM; active compounds read high
[2] = human hepatoma cell viability loss – ATP luminescence, cytotoxicity control for P. falciparum antimalarial project, primary screen (AID 2303;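 active = inhibition above 50%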;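 also: 0% = DMSO wells and 100% = digitonin-killed cells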); settings: HepG2 viability, 24-48 h, at 10 µM, active compounds read high
[3] = biological target: L-lactate dehydrogenase (Plasmodium falciparum (isolate CDC / Honduras)) (UniProt Q27743); experiment: PfLDH activity inhibition – cell lysate, 3D7 strain, counter-screen for P. falciparum growth inhibition project (AID 2304);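 also: 0% = vehicle and 100% = reference inhibitor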; settings: P. falciparum 3D7 crude extract, LDH APAD/NBT absorbance; at 2 µM; active compounds read high
[4] = inhibition of 3D7 malaria parasite growth – strain 3D7 (AID 2306);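 also: 0% = DMSO wells and 100% = chloroquine plus artemisinin control wells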; settings: P. falciparum 3D7 erythrocytic growth, LDH absorbance, 72 h; at 2 µM; active compounds read high
[5] = biological target: Calcium-dependent protein kinase 1 (Plasmodium falciparum (isolate 3D7)) (UniProt P62344); experiment: PfCDPK1 kinase inhibitors, biochemical, TCAMS library (AID 1159585; cut-off not given, nearly all actives have IC50 up to about 0.98 µM;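 also: inhibitors leave more ATP so luminescence rises with inhibition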); settings: recombinant PfCDPK1, Kinase-Glo ATP depletion luminescence
[6] = biological target: Plasmodium falciparum protein kinase 6 (PK6, PF3D7_1337100) (UniProt Q8IDW1); experiment: PfPK6 kinase inhibitors, biochemical, TCAMS library (AID 1159586); settings: recombinant PfPK6, Kinase-Glo ATP depletion luminescence
[7] = biological target: Protein kinase 7 (PK7), Plasmodium falciparum 3D7 (PF3D7_0213400) (UniProt Q7YTF7); experiment: inhibition of Plasmodium PK7 catalytic activity – biochemical, TCAMS antimalarial set, Kinase-Glo luminescence (AID 1159587); settings: recombinant PfPK7, Kinase-Glo ATP depletion luminescence
[8] = biological target: Calcium-dependent protein kinase 4 (Plasmodium falciparum (isolate 3D7)) (UniProt Q8IBS5); experiment: PfCDPK4 kinase inhibitors, biochemical, TCAMS library (AID 1159588; cut-off not given, nearly all actives have IC50 up to about 0.91 µM); settings: recombinant PfCDPK4, Kinase-Glo ATP depletion luminescence
Chain of Calcium-dependent protein kinase 4 (Plasmodium falciparum (isolate 3D7)) (Q8IBS5 whole entry, looked up): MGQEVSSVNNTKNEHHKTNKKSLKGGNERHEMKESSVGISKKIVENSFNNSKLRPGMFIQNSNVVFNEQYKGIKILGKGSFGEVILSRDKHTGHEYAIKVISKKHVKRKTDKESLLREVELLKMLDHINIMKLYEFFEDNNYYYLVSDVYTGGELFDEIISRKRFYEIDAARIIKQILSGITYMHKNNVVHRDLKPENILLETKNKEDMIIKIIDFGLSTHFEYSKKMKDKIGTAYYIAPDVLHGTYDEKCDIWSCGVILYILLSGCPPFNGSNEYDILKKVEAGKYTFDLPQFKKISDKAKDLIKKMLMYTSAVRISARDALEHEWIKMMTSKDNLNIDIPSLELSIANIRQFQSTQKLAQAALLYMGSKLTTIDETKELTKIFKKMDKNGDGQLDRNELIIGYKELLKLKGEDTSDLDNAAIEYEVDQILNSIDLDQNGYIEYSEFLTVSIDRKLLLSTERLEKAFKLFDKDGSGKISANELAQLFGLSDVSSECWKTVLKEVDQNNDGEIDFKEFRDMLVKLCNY

Chain of Plasmodium falciparum protein kinase 6 (PK6, PF3D7_1337100) (Q8IDW1 1-305): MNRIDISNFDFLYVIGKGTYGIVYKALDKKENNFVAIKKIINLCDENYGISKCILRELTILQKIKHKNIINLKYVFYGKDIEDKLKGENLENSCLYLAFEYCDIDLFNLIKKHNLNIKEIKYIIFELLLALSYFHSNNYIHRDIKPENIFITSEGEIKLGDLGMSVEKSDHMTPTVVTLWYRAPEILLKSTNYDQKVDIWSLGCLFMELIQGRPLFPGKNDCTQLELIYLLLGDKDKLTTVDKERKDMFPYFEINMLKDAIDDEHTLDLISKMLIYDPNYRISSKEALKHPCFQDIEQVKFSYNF
Chain of Calcium-dependent protein kinase 1 (Plasmodium falciparum (isolate 3D7)) (P62344 whole entry, looked up): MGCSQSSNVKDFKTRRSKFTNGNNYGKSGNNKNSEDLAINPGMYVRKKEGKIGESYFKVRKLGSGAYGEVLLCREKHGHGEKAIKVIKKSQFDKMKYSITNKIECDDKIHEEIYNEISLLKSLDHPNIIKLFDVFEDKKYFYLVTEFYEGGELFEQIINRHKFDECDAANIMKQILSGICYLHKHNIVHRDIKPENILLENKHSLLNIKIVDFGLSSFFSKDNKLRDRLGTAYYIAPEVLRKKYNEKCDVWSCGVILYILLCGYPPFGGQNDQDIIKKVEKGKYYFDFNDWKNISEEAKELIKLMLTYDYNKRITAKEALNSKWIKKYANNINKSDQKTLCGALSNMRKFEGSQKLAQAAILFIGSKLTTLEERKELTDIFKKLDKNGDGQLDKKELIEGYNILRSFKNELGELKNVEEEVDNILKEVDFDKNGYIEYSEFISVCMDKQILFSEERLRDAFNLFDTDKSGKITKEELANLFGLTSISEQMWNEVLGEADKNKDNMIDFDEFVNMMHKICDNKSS
Chain of Protein kinase 7 (PK7), Plasmodium falciparum 3D7 (PF3D7_0213400) (Q7YTF7 1-343): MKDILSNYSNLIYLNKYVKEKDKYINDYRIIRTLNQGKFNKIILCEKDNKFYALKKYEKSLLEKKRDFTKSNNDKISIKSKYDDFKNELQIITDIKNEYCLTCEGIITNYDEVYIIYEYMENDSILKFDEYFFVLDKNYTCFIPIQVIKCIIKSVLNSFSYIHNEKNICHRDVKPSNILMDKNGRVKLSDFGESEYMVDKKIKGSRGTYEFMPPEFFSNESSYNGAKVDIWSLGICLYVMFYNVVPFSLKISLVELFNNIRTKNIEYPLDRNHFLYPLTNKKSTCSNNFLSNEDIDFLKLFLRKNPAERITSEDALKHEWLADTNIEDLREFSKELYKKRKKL
Chain of L-lactate dehydrogenase (Plasmodium falciparum (isolate CDC / Honduras)) (Q27743 whole entry, looked up): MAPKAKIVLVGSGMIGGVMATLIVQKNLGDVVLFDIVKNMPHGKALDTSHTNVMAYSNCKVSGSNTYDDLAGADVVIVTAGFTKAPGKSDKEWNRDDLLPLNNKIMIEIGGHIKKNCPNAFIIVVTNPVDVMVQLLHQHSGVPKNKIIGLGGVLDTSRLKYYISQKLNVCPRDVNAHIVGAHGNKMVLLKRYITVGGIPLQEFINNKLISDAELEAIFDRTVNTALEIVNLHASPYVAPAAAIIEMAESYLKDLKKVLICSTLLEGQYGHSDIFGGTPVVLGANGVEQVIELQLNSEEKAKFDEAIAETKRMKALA

Clc1ccc(-c2[nH]c3ccccc3c2CN2CCC(N3CCCCC3)CC2)cc1
active: growth inhibition [4] 93%
inactive: growth inhibition [1] 15% | inhibition [2] 5% | inhibition [3] 5% | outcome [5] | outcome [6] | outcome [7] | outcome [8]

COc1cccc(CNC(=O)NC2CCN(c3ccnc(Nc4cc(OC)c(OC)c(OC)c4)n3)C2)c1 (centres undefined)
inactive: inhibition [2] 15% | inhibition [3] -6% | outcome [5] | outcome [6] | outcome [7] | outcome [8]
active: growth inhibition [1] 84% | growth inhibition [4] 93%

Cc1cc(N[C@@H](Cc2ccccc2)C(=O)Nc2ccccc2)nc(NCCc2ccccc2)n1
active: growth inhibition [1] 87% | growth inhibition [4] 101%
inactive: inhibition [2] 8% | inhibition [3] 3% | outcome [5] | outcome [6] | outcome [7] | outcome [8]

Cc1cc(=O)[nH]c(-n2nc(C)cc2NC(=O)CC(c2ccccc2)c2ccccc2)n1
active: growth inhibition [1] 62% | growth inhibition [4] 90%
inactive: inhibition [2] 42% | inhibition [3] 2% | outcome [5] | outcome [6] | outcome [7] | outcome [8]

COc1c(C2CCN(CCCCNC(=O)C=Cc3cc4cc(Cl)ccc4o3)CC2)ccc2c1CCCC2
inactive: growth inhibition [1] 19% | inhibition [2] 33% | inhibition [3] 2% | outcome [5] | outcome [6] | outcome [7] | outcome [8]
active: growth inhibition [4] 87%

Cc1ccc2c(c1C)NC(=O)C21NN=C(c2ccccc2)S1 (centres undefined)
active: growth inhibition [1] 65% | growth inhibition [4] 97%
inactive: inhibition [2] 31% | inhibition [3] 0% | outcome [5] | outcome [6] | outcome [7] | outcome [8]

COc1cc(CS(C)(=O)=O)ccc1Nc1nccc(-c2c(-c3cccc(NC(=O)c4c(F)cccc4F)c3)nn3ccccc23)n1
active: growth inhibition [1] 71% | growth inhibition [4] 92%
inactive: inhibition [2] 46% | inhibition [3] 3% | outcome [5] | outcome [6] | outcome [7] | outcome [8]

O=C(C=Cc1cn(-c2ccccc2)nc1-c1ccccc1)N1CCN(c2ccncc2)CC1
inactive: growth inhibition [1] 20% | inhibition [2] 11% | inhibition [3] 2% | outcome [5] | outcome [6] | outcome [7] | outcome [8]
active: growth inhibition [4] 90%

COc1ccc2ncc(C#N)c(CCN3[C@@H]4CC[C@H]3CC(NCc3ccc5c(n3)NC(=O)CS5)C4)c2c1 (some centres undefined)
active: growth inhibition [4] 95%
inactive: growth inhibition [1] 27% | inhibition [2] 6% | inhibition [3] -1% | outcome [5] | outcome [6] | outcome [7] | outcome [8]

O=C(Nc1cccc(CN2CCCN(Cc3ccc(O)cc3)CC2)c1)c1ccc(-c2ccccc2)cc1
active: growth inhibition [1] 93% | growth inhibition [4] 100%
inactive: inhibition [2] 33% | inhibition [3] -8% | outcome [5] | outcome [6] | outcome [7] | outcome [8]

COc1ccc(-c2ccc3c(-c4ccc(F)cc4)cnc(N)c3c2)cn1
active: growth inhibition [1] 86% | growth inhibition [4] 99%
inactive: inhibition [2] 4% | inhibition [3] -5% | outcome [5] | outcome [6] | outcome [7] | outcome [8]

O=c1cc(NCCCNCc2cc(C(F)(F)F)ccc2Cl)[nH]c2ccccc12
active: growth inhibition [4] 90%
inactive: growth inhibition [1] 20% | inhibition [2] 25% | inhibition [3] -2% | outcome [5] | outcome [6] | outcome [7] | outcome [8]

O=c1ccc2ccc(F)c3c2n1CC3CN1CCC(NCc2cccc(-c3ccccc3F)c2)CC1 (centres undefined)
active: growth inhibition [4] 100%
inactive: growth inhibition [1] 6% | inhibition [2] 29% | inhibition [3] -1% | outcome [5] | outcome [6] | outcome [7] | outcome [8]

Cc1ccc(CN2CCCN(Cc3cccc(C(=O)Nc4ccc(C(C)(C)C)cc4)c3)CC2)s1
active: growth inhibition [4] 85%
inactive: growth inhibition [1] 4% | inhibition [2] 31% | inhibition [3] -5% | outcome [5] | outcome [6] | outcome [7] | outcome [8]

CCc1c(CCNCCCCCCNCCc2ccc(Br)cc2)ccc(OC)c1OC
inactive: growth inhibition [1] 14% | inhibition [3] 0% | outcome [5] | outcome [6] | outcome [7] | outcome [8]
active: inhibition [2] 100% | growth inhibition [4] 99%

S=C(NCCCCCN1CCC(c2c[nH]c3ccccc23)CC1)Nc1cc(Cl)cc(Cl)c1
active: growth inhibition [4] 100%
inactive: growth inhibition [1] 35% | inhibition [2] 25% | inhibition [3] -4% | outcome [5] | outcome [6] | outcome [7] | outcome [8]

C/C=C/COc1ccc(-c2c(C)[nH]c(C)c(Cl)c2=O)cc1
inactive: inhibition [2] 0% | inhibition [3] 2% | outcome [5] | outcome [6] | outcome [7] | outcome [8]
active: growth inhibition [1] 97% | growth inhibition [4] 97%

Cc1ccc(Cn2ncc(N3CCC(N)CC3)c(Cl)c2=O)cc1NC(=O)Nc1ccc(-c2ccccc2)cc1
active: growth inhibition [4] 90%
inactive: growth inhibition [1] 25% | inhibition [2] 29% | inhibition [3] -5% | outcome [5] | outcome [6] | outcome [7] | outcome [8]

COc1ccc2c(c1)c(C1CCN(CCCCNC(=O)c3ccc(-c4ccc(C(F)(F)F)cc4)cc3)CC1)cn2C(C)C
inactive: growth inhibition [1] 21% | inhibition [2] 26% | inhibition [3] 0% | outcome [5] | outcome [6] | outcome [7] | outcome [8]
active: growth inhibition [4] 99%

CN1CCCc2ccc(NC(=O)Nc3ccc(-c4ccccc4)cc3)cc2C1
active: growth inhibition [4] 97%
inactive: growth inhibition [1] 47% | inhibition [2] 23% | inhibition [3] 0% | outcome [5] | outcome [6] | outcome [7] | outcome [8]

O=C(/C=C/c1ccc(Cl)c(Cl)c1)NCCCCCN1CCCN(C(=O)Nc2ccc(OC(F)F)cc2)CC1
inactive: growth inhibition [1] -4% | inhibition [2] 39% | inhibition [3] 3% | outcome [5] | outcome [6] | outcome [7] | outcome [8]
active: growth inhibition [4] 99%

CCCOc1ccc(C(=O)Nc2nonc2-c2ccc(OC)c(OC)c2)cc1
active: growth inhibition [1] 97% | growth inhibition [4] 99%
inactive: inhibition [2] -9% | inhibition [3] 5% | outcome [5] | outcome [6] | outcome [7] | outcome [8]

COc1cc(SC)c(Br)cc1-c1nc2ccncc2[nH]1
inactive: growth inhibition [1] 9% | inhibition [2] 5% | inhibition [3] -1% | outcome [5] | outcome [6] | outcome [7] | outcome [8]
active: growth inhibition [4] 91%

CCCCCCCN1CC[C@@H](CCCc2ccnc3ccc(OCCN4CCNCC4)cc23)[C@@H](CC)C1
inactive: inhibition [3] -2% | outcome [5] | outcome [6] | outcome [7] | outcome [8]
active: growth inhibition [1] 98% | inhibition [2] 82% | growth inhibition [4] 101%

CN(Cc1ccccc1)C1CCN(c2cc(NC(=O)c3cccc(F)c3)ccn2)CC1
active: growth inhibition [4] 93%
inactive: growth inhibition [1] 3% | inhibition [2] 2% | inhibition [3] -2% | outcome [5] | outcome [6] | outcome [7] | outcome [8]

Cn1cc(CCNc2ccnc(NCCc3coc4ccccc34)n2)c2ccccc21
inactive: growth inhibition [1] 28% | inhibition [2] 26% | inhibition [3] 6% | outcome [5] | outcome [6] | outcome [7] | outcome [8]
active: growth inhibition [4] 87%

O=c1ccc2ccc(F)cc2n1CCN1CCC(NCc2ccc(-c3ccccn3)s2)CC1
active: growth inhibition [4] 98%
inactive: growth inhibition [1] 30% | inhibition [2] -12% | inhibition [3] -1% | outcome [5] | outcome [6] | outcome [7] | outcome [8]

Cc1[nH]cnc1CSCCNC(=NCCCCCCCCN=C(NC#N)NCCSCc1nc[nH]c1C)NC#N
active: growth inhibition [4] 81%
inactive: growth inhibition [1] 48% | inhibition [2] 1% | inhibition [3] 0% | outcome [5] | outcome [6] | outcome [7] | outcome [8]

CN(C)CCOc1ccc(-c2cc(-c3ccc(Cl)c(O)c3)c(-c3ccncc3)o2)cc1
inactive: inhibition [2] 39% | inhibition [3] 2% | outcome [5] | outcome [6] | outcome [7] | outcome [8]
active: growth inhibition [1] 99% | growth inhibition [4] 102%

O=C(Cc1ccc(-c2ccccc2)cc1)N[C@H]1CCN(Cc2ccc(OCCCN3CCCCC3)cc2)C1
active: growth inhibition [4] 99%
inactive: growth inhibition [1] 27% | inhibition [2] 36% | inhibition [3] 0% | outcome [5] | outcome [6] | outcome [7] | outcome [8]

c1ccc(Oc2ccc(Nc3ccnc4cc(-c5csc(CNCCN6CCOCC6)n5)ccc34)cc2)cc1
inactive: inhibition [2] -1% | inhibition [3] 0% | outcome [5] | outcome [6] | outcome [7] | outcome [8]
active: growth inhibition [1] 99% | growth inhibition [4] 101%

COc1cc2c(cc1S(=O)(=O)c1ccc(COc3ccc(C(F)(F)F)cc3)cc1)CNCC2
active: growth inhibition [1] 89% | growth inhibition [4] 103%
inactive: inhibition [2] 32% | inhibition [3] 5% | outcome [5] | outcome [6] | outcome [7] | outcome [8]

CC(C)N=C(N)NN=Cc1ccc(Cl)c(Cl)c1
active: growth inhibition [4] 101%
inactive: growth inhibition [1] 12% | inhibition [2] -8% | inhibition [3] -2% | outcome [5] | outcome [6] | outcome [7] | outcome [8]

CCOc1cc(C(=O)NC2CC(C)(C)NC(C)(C)C2)ccc1-c1nc2ccc(Cl)cc2[nH]1
inactive: inhibition [2] 46% | inhibition [3] 4% | outcome [5] | outcome [6] | outcome [7] | outcome [8]
active: growth inhibition [1] 64% | growth inhibition [4] 100%

CCN(CC)CCCN(C(=O)Nc1c(Cl)cncc1Cl)c1nc(-c2ccc(F)cc2)cs1
inactive: inhibition [2] 37% | inhibition [3] -5% | outcome [5] | outcome [6] | outcome [7] | outcome [8]
active: growth inhibition [1] 93% | growth inhibition [4] 101%

Clc1ccc2c(NCc3ccccn3)ccnc2c1
inactive: inhibition [2] 0% | inhibition [3] -4% | outcome [5] | outcome [6] | outcome [7] | outcome [8]
active: growth inhibition [1] 99% | growth inhibition [4] 99%

CCCC(CNC(=O)c1cc2c(Cl)cc(Cl)cc2[nH]1)CNc1cc(=O)c2ccccc2[nH]1 (centres undefined)
active: growth inhibition [1] 94% | growth inhibition [4] 100%
inactive: inhibition [2] 9% | inhibition [3] -5% | outcome [5] | outcome [6] | outcome [7] | outcome [8]

COc1cccc(-c2ccc(O)c(CNCCc3cccc(F)c3)c2)n1
active: growth inhibition [1] 67% | growth inhibition [4] 96%
inactive: inhibition [2] -14% | inhibition [3] 0% | outcome [5] | outcome [6] | outcome [7] | outcome [8]
